From ChEMBL document CHEMBL3988442, “University of Dundee, Small-Polar-MMV Screening Library” (2021) come the findings set out here.

Assay [1] addresses T1, Aspartate--tRNA(Asp/Asn) ligase (Mycobacterium tuberculosis (strain ATCC 25618 / H37Rv)) (UniProt P9WFW3).
T1 sequence (whole entry): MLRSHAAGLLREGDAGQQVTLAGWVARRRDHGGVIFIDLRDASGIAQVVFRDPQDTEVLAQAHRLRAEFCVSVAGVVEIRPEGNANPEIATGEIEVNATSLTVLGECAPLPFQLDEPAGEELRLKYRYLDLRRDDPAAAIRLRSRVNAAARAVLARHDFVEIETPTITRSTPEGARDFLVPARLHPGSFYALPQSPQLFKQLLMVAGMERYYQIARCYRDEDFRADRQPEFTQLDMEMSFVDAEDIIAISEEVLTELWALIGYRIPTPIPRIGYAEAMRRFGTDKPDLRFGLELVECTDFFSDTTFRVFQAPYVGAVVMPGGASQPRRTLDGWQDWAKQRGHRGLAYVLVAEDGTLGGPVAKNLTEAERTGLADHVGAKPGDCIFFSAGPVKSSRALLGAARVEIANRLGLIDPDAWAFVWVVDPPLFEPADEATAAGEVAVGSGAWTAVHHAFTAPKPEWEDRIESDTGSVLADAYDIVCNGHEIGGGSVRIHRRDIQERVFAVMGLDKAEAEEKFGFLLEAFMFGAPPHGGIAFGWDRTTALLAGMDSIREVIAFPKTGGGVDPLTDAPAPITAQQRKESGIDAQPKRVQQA
The assay can be described thus: Assay for Asp RNA synthetase-1 from Mycobacterium tuberculosis. It counts as functional. Set-up: scale not given: direction of the effect not stated beside the values. The following applies: 30 µM.

The target in assay [2] is Shiga toxin 2 (Escherichia coli O157:H7) (UniProt P09385+P09386). The assay can be described thus: E. coli 0.157:H7 Shiga Toxin SOP - stx2 screening assay. In kind it is functional. Further details: scale not given: direction of the effect not stated beside the values. The following applies: 30 µM.

Each structure is given as a SMILES string.

For the compound `O=C(NCC1CC1)C1CSCN1S(=O)(=O)c1cccc(F)c1` (configuration not stated), the values for the Percent Effect in assay [1] and in assay [2] were 2.56% and -5.9%, respectively.
As for `O=C(NCC(=O)N1CCc2ccccc2C1)c1ccoc1`, the Percent Effect in assay [1] was 1.62%; in assay [2], -10.2%.
With `CC(C)C(=O)NCC(=O)N(C)C1CCCN(C2Cc3ccccc3C2)C1` (configuration not stated), the Percent Effect is 1.1% in assay [1] and 0.34% in assay [2].
In the same order, the values of `N#Cc1ccc(S(=O)(=O)NC(=O)C2CC2)c(C(F)(F)F)c1` are 4.77% and 9.71%.
In the same order, the values of `Cc1nc2ccccc2nc1CN1CCCC1c1c(C)nn(C)c1C` (configuration not stated) are -5.6% and -18.4%.
As for `COC[C@@H]1CC[C@H]2[C@H](CCN2C(=O)c2ccncc2F)O1`, the Percent Effect in assay [1] was 3.94%; in assay [2], 7.83%.
As to `NC(=O)C1(Cc2ccccc2-c2ccccc2)CCCN(CC2CC2)C1` (configuration not stated), the values for the Percent Effect in assay [1] and in assay [2] were 2.13% and -5.72%, respectively.
In the same order, the values of `Cc1ccc(CN2C[C@@H]3COC[C@H](C(=O)N4CCCCO4)[C@@H]3C2)o1` are 1.57% and -5.34%.
The like results for `Cc1ncsc1C(=O)NC1CCN(CC(=O)NCc2ccccc2)CC1` were, in that order, 1.54% and 34.9%.
The like results for `CC(=O)c1cccc(OCCCC(=O)N(C)Cc2ccccn2)c1` were, in that order, -1.04% and -20%.
Regarding `Cn1ccc(C(=O)N2CCC(Cc3cccc4cccnc34)C2)n1` (configuration not stated), the Percent Effect in assay [1] is -7.19%; in assay [2] it was 15.7%.
With `CCOc1ccc(C2CC(=O)Nc3c2c(=O)nc2sccn32)cc1` (configuration not stated), the results for the Percent Effect in assay [1] and in assay [2] were 0.813% and -16.9%, respectively.
The like results for `CCOc1ccccc1C(=O)N1CCCC1c1ncc2c(n1)CCNC2` (configuration not stated) were, in that order, -3.07% and 48.2%.
In the same order, the values of `CC(C)N1CC(C(=O)NCCc2csc(-c3ccncc3)n2)CC1=O` (configuration not stated) are 2.56% and -26.5%.
The like results for `COc1ccccc1OC1CCN(Cc2cnc(N(C)C)nc2)CC1` were, in that order, -2.72% and 17.9%.
Take `O=C(c1ccccn1)N1CCCC(c2nccn2CC2CCC2)C1` (configuration not stated): the Percent Effect was 4.83% in assay [1] and -29.9% in assay [2].
The like results for `CCC(=O)Nc1nnc(CCOc2cccc(OC)c2)s1` were, in that order, -4.27% and 5.93%.
In the case of `Cc1nc(N2CCCC2)nc2c1CN(C(C)C)CC2`, the Percent Effect in assay [1] was 1.86%; in assay [2], -13.3%.
In the same order, the values of `O=C(NCCNc1ncccn1)Nc1cc(C(F)(F)F)c[nH]c1=O` are -1.25% and 3.13%.
In the case of `Cc1ncc2c(n1)CN(CCCc1nc3ccccc3o1)CC2`, the Percent Effect in assay [1] was 6.8%; in assay [2], -10.6%.
In the same order, the values of `O=C(COc1cccc2c1CCC2=O)NCc1ccccc1F` are 10.4% and -7.67%.
The like results for `COCCN1CCc2cc(C(=O)NCC3CC3)c(NC(C)C)nc2CC1` were, in that order, 7.66% and 6.55%.
In the same order, the values of `COc1cc(C(=O)N2CCCC(CNS(C)(=O)=O)C2)cc(OC)c1C` (configuration not stated) are -4.03% and 25.9%.
For the compound `Cc1cnn(CCNCc2ccccc2C#N)c1`, the figures for the Percent Effect in assay [1] and in assay [2] were -1.14% and 12.5%, respectively.
The like results for `CN1CCOC(CN(C(=O)Cc2ccccc2F)c2nccs2)C1` (configuration not stated) were, in that order, -1.89% and -16%.
The like results for `Cc1occc1C(=O)Nc1ccnc(OC2CCOC2)c1` (configuration not stated) were, in that order, -6.74% and 3.41%.
In the same order, the values of `c1cc(CN2CCCC(c3noc(C4CC4)n3)C2)no1` (configuration not stated) are -0.285% and 4.12%.
Turning to `COC(=O)c1cccc(NC(=O)CCn2nc(-c3cccs3)oc2=O)c1`, the Percent Effect in assay [1] was found to be 1.89%; in assay [2] it was 18.1%.
The like results for `Cc1nc(C)n(CC2CCCN(CC(=O)Nc3c(C)n[nH]c3C)C2)n1` (configuration not stated) were, in that order, -1.34% and 32.2%.
The like results for `CSCCNC(=O)c1ccc(OC2CCN(CC(C)(C)C)CC2)c(Cl)c1` were, in that order, 1.62% and -38.1%.
In the same order, the values of `Cn1ccc(C(=O)NCc2cccc(N3CCCCC3=O)c2)cc1=O` are 0.417% and -29.6%.
As to `OC(COc1ccccc1)CN1CCc2c(ncn2C2CC2)C1` (configuration not stated), the Percent Effect in assay [1] is -7.92%; in assay [2] it was -25.6%.
The like results for `CS(=O)(=O)NCc1nnc2n1CCN(CC1CC1)C2` were, in that order, 2.77% and 4.81%.
The like results for `CCc1ncc2c(n1)CN(Cc1nc(-c3ccsc3)oc1C)CC2` were, in that order, 2.25% and 25.2%.
In the same order, the values of `O=C1COC2(CCN(Cc3ccc(F)cc3)CC2)CN1` are 0.549% and 11.4%.
In the case of `Cn1cc(C(=O)NCc2cn3c(n2)CN(Cc2ccccn2)CC3)cn1`, the Percent Effect in assay [1] was 6.41%; in assay [2], -42%.
The like results for `N#Cc1ccnc(N2CCN(CC(O)c3cccc(F)c3)CC2)c1` (configuration not stated) were, in that order, 1.79% and 5.66%.
The like results for `Cc1cnn(CC(C)NCc2ccc(S(C)(=O)=O)cc2)c1` (configuration not stated) were, in that order, 1.18% and -66.9%.
The like results for `CCOc1ccccc1CSc1nnc(CC2CCS(=O)(=O)C2)n1C` (configuration not stated) were, in that order, 4.33% and 4.92%.
For the compound `O=C(c1ccc[nH]1)N1CCC(c2nccn2Cc2ccncc2)CC1`, the Percent Effect in assay [1] is 5.61%; in assay [2] it was -10.8%.
In the same order, the values of `CC(C)S(=O)(=O)NCC1CCCN(C(=O)c2ccc3c(c2)OCCO3)C1` (configuration not stated) are 6.79% and -18.1%.
The like results for `Cn1ccnc1CN1CCN(CC(O)c2ccco2)CC1` (configuration not stated) were, in that order, 4.07% and 20%.
`FC1(F)CCN(Cc2ccncc2)CC12CCN(Cc1ccccn1)C2` (configuration not stated): the Percent Effect was 4.66% in assay [1] and -2.47% in assay [2].
As to `COc1cccc2ccn(CCC(=O)N3CCCC(C(=O)O)C3)c12` (configuration not stated), the Percent Effect in assay [1] is 9.22%; in assay [2], -2.31%.
The like results for `Cc1c(Br)cccc1C(=O)NC(C)CN1CCCC1=O` (configuration not stated) were, in that order, -1.01% and 1.67%.
In the same order, the values of `CCCc1n[nH]c(C2CN(C(=O)C3=COCCC3)CCO2)n1` (configuration not stated) are -5.39% and 19%.
The like results for `CN(C)C(=O)c1nc2c(s1)CCN(C(=O)c1ccc(Cl)cc1)CC2` were, in that order, 2.36% and -16.7%.
With `Cc1nc(C)n(CC2CN(c3ccc(C#N)cn3)CCO2)n1` (configuration not stated), the Percent Effect in assay [1] was 2.39%; in assay [2], 19.5%.
In the same order, the values of `CCn1ccnc1CN1CCN(CCOc2cccc(C#N)c2)CC1` are -0.322% and -9.38%.
In the same order, the values of `Cc1nc(C)n(CC2CCCN2CC(=O)Nc2ccnn2C(C)C)n1` (configuration not stated) are -1.15% and 23.4%.
In the case of `Cc1ccc(CCC(=O)N(C)CCN2CCOCC2)c(C)c1`, the Percent Effect is -4.01% in assay [1] and -8.65% in assay [2].
